Drawing on the antibiotic and cytotoxicity screens of Wong et al. (2023), this text covers cytotoxicity call for 50 compounds.

Screen size: about 39,000 compounds; about 3,300 (8.5%) were called active. The full list was thinned out, with actives kept by preference.

The test system of the assay is HepG2. As to the kind of experiment: cytotoxicity call (relative viability < 0.9). The note with it: 10 µM.
On to `C[C@H](CO)N1C[C@H](C)[C@@H](CN(C)Cc2cncnc2)Oc2ncc(C#C[C@@H](C)O)cc2C1=O`, for which the cytotoxicity call is “inactive”. On to `C[C@@H]1CCCCO[C@@H](CN(C)S(=O)(=O)c2ccccc2)[C@@H](C)CN([C@H](C)CO)C(=O)c2cc(NC(=O)NC3CCCCC3)ccc2O1`, for which the cytotoxicity call is “inactive”. The value for `CC(C)CC#Cc1cnc2c(c1)C(=O)N([C@@H](C)CO)C[C@@H](C)[C@@H](CN(C)C(=O)CN1CCOCC1)O2` was “inactive”; that for `CC(C)NC(=O)Nc1cccc2c1O[C@H](CN(C)C(=O)NC1CCCCC1)[C@@H](C)CN([C@@H](C)CO)C2=O` was “inactive”; that for `COc1ccc(NC(=O)Nc2ccc3c(c2)CC(=O)N([C@@H](C)CO)C[C@@H](C)[C@H](CN(C)Cc2ccc(-c4ccccc4)cc2)O3)cc1` was “active”.

Consider `COc1ccc(CN(C)C[C@H]2OCCCC[C@@H](C)Oc3ccc(NC(=O)Nc4ccc(F)cc4)cc3C(=O)N([C@H](C)CO)C[C@H]2C)cc1`, for which the cytotoxicity call was “active”. The value for `O=C(C[C@@H]1CC[C@@H]2[C@H](COC[C@H](O)CN2Cc2cc(F)ccc2F)O1)N[C@@H]1CCN(Cc2ccccc2)C1` was “inactive”; that for `C=CCOC(=O)[C@@H]1[C@H]2C(=O)O[C@H](c3ccccc3)[C@H](c3ccccc3)N2[C@H](c2ccc(OCCOC(=O)[C@H]3C[C@H]4C(=O)NCC(=O)N4[C@H]3c3cccc(OCCO)c3)cc2)[C@@]12C(=O)Nc1ccc(I)cc12` was “inactive”. As for `C[C@@H]1CN([C@H](C)CO)C(=O)c2cc(NC(=O)c3ccccc3)ccc2O[C@@H](C)CCCCO[C@H]1CN(C)S(=O)(=O)c1ccccc1`, the cytotoxicity call was “active”. In the case of `CNC[C@H]1Oc2ccc(NS(=O)(=O)c3cn(C)cn3)cc2CC(=O)N([C@@H](C)CO)C[C@H]1C` it was “inactive”.

On to `COc1ccc(S(=O)(=O)Nc2ccc3c(c2)C(=O)N([C@H](C)CO)C[C@@H](C)[C@@H](CN(C)S(=O)(=O)c2cn(C)cn2)O3)cc1`, for which the cytotoxicity call was “inactive”.

With `OCC1c2ccccc2-c2ccccc21`, the cytotoxicity call is “inactive”. In the case of `C[C@H](CO)N1C[C@H](C)[C@H](CN(C)Cc2ccc(C(F)(F)F)cc2)Oc2ccc(NC(=O)Nc3ccc(C(F)(F)F)cc3)cc2C1=O` it was “active”. For the compound `Cc1ccc(S(=O)(=O)N(C)C[C@@H]2Oc3ncc(C#Cc4ccc(F)cc4)cc3C(=O)N([C@H](C)CO)C[C@@H]2C)cc1`, the cytotoxicity call was “inactive”. The value for `CC(C)NC(=O)Nc1cccc2c1O[C@@H](CN(C)C(=O)Nc1ccc3c(c1)OCO3)[C@@H](C)CN([C@H](C)CO)C2=O` was “inactive”. Regarding `O=C(C1=C[C@H](c2coc3ccccc3c2=O)C[C@H](OCCCCO)O1)N1CCOCCOCCOCCOCC1`, the cytotoxicity call is “inactive”.

As to `C[C@@H]1CCCCO[C@@H](CN(C)Cc2ccc3c(c2)OCO3)[C@@H](C)CN([C@@H](C)CO)C(=O)c2cc(NC(=O)c3ccccc3)ccc2O1`, the cytotoxicity call is “inactive”. Turning to `CN(Cc1ccc(C(C)(C)C)cc1)Cc1cccc2ccccc12`, the cytotoxicity call was “inactive”. The value for `C[C@@H]1CN([C@H](C)CO)C(=O)c2cccc(N(C)C)c2O[C@@H]1CN(C)S(C)(=O)=O` was “inactive”.

`C[C@@H]1CN([C@@H](C)CO)C(=O)c2cccc(NC(=O)Nc3ccc4c(c3)OCO4)c2O[C@H]1CN(C)Cc1ccc(Cl)c(Cl)c1`: the cytotoxicity call was “inactive”.

Regarding `C[C@H](CO)N1C[C@H](C)[C@@H](CN(C)C(=O)Nc2cccc3ccccc23)Oc2c(NC(=O)Nc3ccc(C(F)(F)F)cc3)cccc2C1=O`, the cytotoxicity call was “inactive”. As for `CN(C)C(=O)C[C@H]1CC[C@@H]2[C@H](COc3ccc(NS(=O)(=O)c4cccc(F)c4)cc3C(=O)N2C)O1`, the cytotoxicity call is “inactive”. In the case of `O=C(Nc1ccc(C(F)(F)F)cc1)Nc1ccc2c(c1)[C@H]1C[C@@H](CC(=O)N3CCc4ccccc4C3)O[C@@H](CO)[C@H]1O2` it was “inactive”; in that of `C[C@H](CO)N1C[C@H](C)[C@H](CN(C)S(=O)(=O)c2ccc(Oc3ccccc3)nc2)OCc2cnnn2CCCC1=O`, “inactive”; in that of `C[C@H](CO)N1C[C@H](C)[C@@H](CN(C)Cc2ccc(Cl)c(Cl)c2)Oc2c(NC(=O)NC3CCCCC3)cccc2C1=O`, “inactive”.

Regarding `CCOc1ccc(CO[C@@H]2O[C@H](CO)[C@@H](O)[C@H](O)[C@H]2NC(C)=O)cc1OC`, the cytotoxicity call is “active”. In the case of `C[C@@H]1CN([C@H](C)CO)C(=O)Cc2cc(NC(=O)Nc3cccc4ccccc34)ccc2O[C@H]1CN(C)Cc1ccccc1` it was “inactive”. In the case of `CC(C)CC#Cc1ccc2c(c1)O[C@@H](CN(C)C(=O)Cc1ccncc1)[C@H](C)CN([C@H](C)CO)S2(=O)=O` it was “inactive”.

On to `COc1ccc(NC(=O)Nc2ccc3c(c2)C(=O)N([C@@H](C)CO)C[C@@H](C)[C@@H](CN(C)C(=O)Cc2ccccc2)OCCCC[C@H](C)O3)cc1`, for which the cytotoxicity call was “inactive”. The value for `Cc1noc(C)c1S(=O)(=O)N(C)C[C@H]1OCCCC[C@H](C)Oc2ccc(NC(=O)Nc3ccc(C(F)(F)F)cc3)cc2C(=O)N([C@H](C)CO)C[C@H]1C` was “inactive”; that for `Cc1cc(C(=O)Nc2cccc3c2O[C@@H](CN(C)C(=O)NC(C)C)[C@H](C)CN([C@H](C)CO)C3=O)n(C)n1` was “inactive”; that for `COC(=O)C=CC(=O)OC` was “active”. The value for `CCCN(C)C[C@H]1OCCCC[C@H](C)Oc2ccc(NC(=O)Nc3ccc(C(F)(F)F)cc3)cc2C(=O)N([C@@H](C)CO)C[C@H]1C` was “active”; that for `C[C@@H]1CCCCO[C@@H](CN(C)Cc2ccccc2)[C@H](C)CN([C@H](C)CO)C(=O)c2cc(NC(=O)Nc3ccccc3)ccc2O1` was “active”. The value for `COc1ccccc1CNC(=O)C[C@H]1C[C@@H]2c3cc(NC(=O)c4ccc5c(c4)OCO5)ccc3O[C@@H]2[C@H](CO)O1` was “inactive”; that for `CCc1nc2ccc(C(=O)NC3CCN(Cc4ccccc4)CC3)cn2c1N(C)Cc1cc2ccccc2s1` was “active”. On to `CN(C)c1ccc2c(=O)[nH][nH]c(=O)c2c1`, for which the cytotoxicity call is “inactive”.

Turning to `C[C@@H]1CN([C@H](C)CO)C(=O)c2cc(NS(=O)(=O)c3cn(C)cn3)ccc2O[C@H]1CN(C)S(=O)(=O)c1cccs1`, the cytotoxicity call was “inactive”.

In the case of `C[C@@H]1CCCCO[C@H](CN(C)S(=O)(=O)c2cccs2)[C@@H](C)CN([C@@H](C)CO)C(=O)c2cc(NS(=O)(=O)c3cn(C)cn3)ccc2O1`, the cytotoxicity call is “inactive”. In the case of `Cc1cccc(N2C[C@@H](CN)OC2=O)c1`, the cytotoxicity call is “inactive”. In the case of `N[C@@H](CCc1ccccc1Cl)c1ccc2c(c1)OCCO2` it was “active”; in that of `C[C@H](CO)N1C[C@H](C)[C@@H](CN(C)Cc2ccc(-c3ccccc3)cc2)Oc2ccc(NC(=O)Cc3cn(C)c4ccccc34)cc2C1=O`, “inactive”. As for `Cc1ccc(S(=O)(=O)N(C)C[C@@H]2Oc3ccc(NC(=O)NC(C)C)cc3C(=O)N([C@H](C)CO)C[C@@H]2C)cc1`, the cytotoxicity call was “inactive”. The value for `COc1ccccc1-c1ccc2c(c1)O[C@@H](CN(C)S(=O)(=O)c1ccccc1)[C@@H](C)CN([C@@H](C)CO)S2(=O)=O` was “inactive”.

Take `CCCN(C)C[C@@H]1OCCCC[C@H](C)Oc2ccc(NC(=O)Nc3ccc4c(c3)OCO4)cc2C(=O)N([C@H](C)CO)C[C@@H]1C`: the cytotoxicity call was “inactive”.

As for `C[C@H]1CN([C@@H](C)CO)C(=O)Cc2cc(NC(=O)Nc3cccc4ccccc34)ccc2O[C@H]1CN(C)C(=O)Nc1ccc(C(F)(F)F)cc1`, the cytotoxicity call was “inactive”. On to `COc1ccc(NC(=O)Nc2cccc3c2O[C@@H](CN(C)Cc2ccc(-c4ccccc4)cc2)[C@H](C)CN([C@H](C)CO)C3=O)cc1`, for which the cytotoxicity call was “active”. For the compound `COc1ccc([C@@H]([C@H](Cc2ccccc2)OC(C)=O)N2C[C@@H]3[C@H]([C@@H]2Cc2ccccc2)N(C)O[C@@]3(O)[C@@H](O)c2ccccc2)cc1`, the cytotoxicity call is “inactive”. The value for `Cc1ccc(S(=O)(=O)Nc2ccc3c(c2)C(=O)N([C@@H](C)CO)C[C@H](C)[C@H](CN(C)C(=O)NC2CCCCC2)OCCCC[C@H](C)O3)cc1` was “inactive”; that for `C[C@@H]1CN([C@H](C)CO)C(=O)c2cc(C#Cc3cccnc3)cnc2O[C@@H]1CN(C)Cc1ccc(F)cc1` was “inactive”.
